This passage reports outcome and AC50 results from PubChem BioAssay (EPA / NIEHS).

The source made the active and inactive calls. How the source made its calls: active means hit-call score of the fitted dose curve at least 0.9, where 1 is the maximum; inactive means score below 0.9.

Read-out in this assay: Phosphatase and tensin (PTEN), PTEN (gene 5728)
Nature of the assay: LTEA_HepaRG_PTEN: Life Technologies and Expression Analysis (LTEA) Assay for Phosphatase and tensin (PTEN) using HepaRG (AID 2283523). To be noted: mRNA level, 48 h; actives raise or lower the signal. On the procedure: LTEA_HepaRG is a cell based, multiplexed-readout assay that uses HepaRG, a human liver cell line, with measurements taken at 48 hours after chemical dosing on a 96-well plate.LTEA_HepaRG_PTEN is one of 102 assay component(s) measured in the LTEA HepaRG cell culture assay. It is a marker of Cell proliferation, survival, death.Data from the assay component LTEA_HepaRG_PTEN was analyzed into 1 endpoint. This assay endpoint, LTEA_HepaRG_PTEN, was analyzed with bidirectional fitting relative to DMSO as the negative control and baseline of activity. Using a type of inducible reporter, measures of mRNA induction for gain or loss-of-signal activity can be used to understand regulation of transcription factor activity. To generalize the intended target to other relatable targets, this assay endpoint is annotated to the phosphatase intended target family, where the subfamily is dual-specific phosphatase.
A total of 1060 chemcials from the ToxCast library were tested in eight-point concentration-response experiments. Cell culture and cytotoxicity assays were conducted at Thermo Fisher Scientific's Custom Services facility (Madison, WI). A single lot of human HepaRG cells (Thermo Fisher Scientific, Frederick, MD) was used for the cell culture experiments. 96-well format collagen type I coated plates of human HepaRG cells were prepared using established methods. Briefly, cryopreserved HepaRG cells were thawed, plated at a density of approximately 100,000 cells/well in HepaRG Thaw, Plate, and General Purpose media (HPRG770, Thermo Fisher Scientific), and incubated for 48 hours. 0.5% DMSO was selected as vehicle control to balance the requisite need of DMSO in HepaRG cultures to maintain differentiation (for example, baseline metabolism, proportions of hepatocytes vs. cholangiocytes), while enabling further hepatic receptor pathway activation (for example, PXR and CAR) in response to chemical exposure. 48 hours after plating, the culture medium was replaced with HepaRG Serum-Free Incudtion Media. Cells were exposed to each test chemical in duplicate and maintained in CO2 incubators for another 48 hours. Chemical plates were thawed to room temperature and 200x concentrations of treatment groups were prepared. 8-point conentration-reponse curves were made with the highest exposure at 100 uM, followed by half-log dilutions, all in 0.5% DMSO. Each test plate contained variouse controls, induction positive controls (1mM phenobarbital), cytotoxicity positive controls ([…] aflatoxin B1), vehicle controls (0.5% DMSO), and total lysis controls (0.5% DMSO). Cell morphology images were taken using an Essen IncuCyte FLR automated microscope, with six 96-well plates imaged in about 24 minutes. Images were captured and exported and JPEG files. Spent culture media was transfered to black-well plates for the LDH assay, and remaining media was sorted at -80 C for later use. Cells were treated with RLT buffer and frozen until shipped for gene expression analysis. Total RNA was isolated from the cell suspension in 75 uL of Buffer RLT (Qiagen, Germantown, MD 20874) by Quintiles/Expression Analysis (Durham, NC) using a custom isolation procedure. Total RNA from each plate well was transferred to a preamplification plate. Fluidigm's 96.96 Dynamic ArrayTM (Fluidigm, Amsterdam, the Netherlands) technology was used for gene expression analyses by quantitative reverse transcription polymerase chain reaction (qRT-PCR, performed by Quintiles/Expression Analysis, Durham, NC)89. Standard TaqManTM Assays (Applied Biosystems/ThermoFisher Scientific, Foster City, CA) were used to assess the expression of 93 genes selected based on their selectivity and sensitivity to important hepatic receptors known to be modulated by environmental chemicals; importance in human hepatocyte functionality; and hepatotoxicity. […]
Turning to `CC(C)(C)OOC(C)(C)CCC(C)(C)OOC(C)(C)C`, the compound was classed as inactive. Turning to `O=C(Nc1ccccc1)c1ccccc1I`, the outcome was inactive.

For `Nc1ccc([N+](=O)[O-])cc1`, the compound was called inactive. Regarding `CCCCCOC(=O)c1ccccc1C(=O)OCCCCC`, the compound was classed as inactive. In the case of `OCCCl`, the compound was called inactive. Still for that read-out and setting: as for `CCOC(=O)[C@]1(c2ccccc2)Oc2ccccc2[C@@H]1N`, the entry is “inactive”.

For `c1ccc2c(c1)-c1cccc3cccc-2c13`, the result was inactive. Take `CN(C)C(=O)Nc1ccc(Cl)cc1`: the outcome was inactive. `CCCCOC(=O)c1ccccc1C(=O)OCc1ccccc1`: the call was inactive. Consider `Clc1ccc(Cl)c(Cl)c1`, for which the compound was called inactive.

With `C1=Cc2cccc3cccc1c23`, the outcome was inactive. In the case of `O=C(Oc1ccc(Br)cc1)N1CCN2CCC1CC2`, the result was inactive. On the same count and under the same terms, as for `CNC(=O)Oc1cccc2c1OC(C)(C)C2`, the entry is “inactive”; as for `CCOc1cccc(C2(N3CCN(c4ccccc4)CC3)CCC(C)CC2)c1` (stereo not given), “inactive”. The same measure, in the same setting: the entry for `CCCCC(CC)COC(=O)c1ccc(C(=O)OCC(CC)CCCC)c(C(=O)OCC(CC)CCCC)c1` (stereo not given) is “inactive”. `ClC1=C(Cl)[C@]2(Cl)[C@H]3[C@H]([C@@H]4C=C[C@H]3C4)[C@@]1(Cl)C2(Cl)Cl`: the compound was called inactive. As to `CC(O)CCO` (stereo not given), the call was inactive. As to `C[N+](C)(C)CC1CO1` (stereo not given), the compound was called inactive. `Oc1ccccc1Cl`: the result was inactive. Turning to `CCCCCCCCn1sccc1=O`, the compound was called inactive.

In the case of `CN(C)c1ccc(C(=O)c2ccc(N(C)C)cc2)cc1`, the outcome was inactive. `CO[C@@H]1[C@H](OC(=O)NC(=O)CCl)CC[C@]2(CO2)[C@H]1[C@@]1(C)O[C@@H]1CC=C(C)C`: the compound was classed as inactive. For the compound `COC(=O)Nc1nc2ccccc2[nH]1`, the compound was classed as inactive. Regarding `CCC[CH2][Sn]([Cl])([CH2]CCC)[CH2]CCC`, the compound was classed as inactive. With `CC(C)(C)OOC(=O)c1ccccc1`, the call was inactive. Regarding `c1ccc(C2CO2)cc1` (stereo not given), the outcome was inactive. As to `CCN(CC)N=O`, the result was inactive. On the same count and under the same terms, as for `OCCOCCO`, the entry is “inactive”; as for `CCCSC(=O)N(CCC)CCC`, “inactive”. On to `c1ccc(N=Nc2ccccc2)cc1`, for which the compound was called inactive.

As for `c1ccc(NNc2ccccc2)cc1`, the compound was classed as inactive. Consider `[Cl-].[Cl-].[Hg+2]`, for which the result was inactive. Turning to `O=C1CCCO1`, the AC50 is 82.9 µM (active). For `CC(C)(C)C(O)(CCc1ccc(Cl)cc1)Cn1cncn1` (stereo not given), the compound was classed as inactive.

Regarding `Cc1ccc(N)c(N)c1`, the call was inactive. `Nc1ccc(Cc2ccc(N)cc2)cc1`: the compound was classed as inactive. As for `Nc1cc(Cl)cc(C(=O)O)c1Cl`, the result was inactive. Regarding `Cc1ccc([N+](=O)[O-])cc1`, the result was inactive. With `CCC12COCN1COC2`, the compound was called inactive. Regarding `Brc1ccc(Oc2ccccc2)cc1`, the call was inactive.

What is called AC50 is the concentration giving half of the maximal activity seen.
